Inconclusive results are not listed. Activity calls are given as the source filed them. The call rests on the fitted dose curve; in most records, active means well fitted cell-killing curve with a large enough effect; inconclusive means small, poorly fitted or top-dose-only effect; inactive means flat fitted curve, though single readings scatter.
What was measured:
[1] = Cell Viability - LYMP2-017 (AID 972); settings: LYMP2-017 lymphoblastoid cell viability; further: nearly all actives have a fitted effect of over 55% in size
Outline: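 Cytotoxicity is scored as a concentration-dependent drop in cellular ATP in a human lymphoblastoid line after 24 hr treatment at 37 C. Values are AC50s from Hill-equation modelling.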

[2] = Cell Viability - LYMP2-019 (AID 973); settings: LYMP2-019 lymphoblastoid cell line viability; further: nearly all actives have a fitted effect of over 55% in size
Outline: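 Cytotoxicity is scored as a concentration-dependent drop in cellular ATP after cells (2500/well) receive compound for 24 hr at 37 C. Tetraoctylammonium bromide serves as positive control.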

[3] = Cell Viability - LYMP2-021 (AID 974); settings: LYMP2-021 lymphoblastoid cells viability;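 further: compound exposure lasts 24 hours at 37 °C; nearly all actives have a fitted effect of over 55% in size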
Outline: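 Loss of cellular ATP, measured with a luciferase-based CellTiter-Glo readout, serves as the toxicity signal in human lymphoblastoid cells treated for 24 hours at 37 C. Potency is reported as AC50 from a standard Hill model.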

[4] = Cell Viability - LYMP2-023 (AID 975); settings: LYMP2-023 lymphoblastoid cell viability; further: nearly all actives have a fitted effect of over 55% in size
Outline: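 Steps: seed 2500 human lymphoblastoid cells per well, incubate 5 hr at 37 C, add compound for 24 hr at 37 C, add CellTiter-Glo, hold 30 min at room temperature, read luminescence. AC50 derived by Hill modelling.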

[5] = Cell Viability - LYMP2-025 (AID 976); settings: LYMP2-025 lymphoblastoid cell viability
Outline: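 Acute cytotoxicity is scored as a concentration-dependent fall in intracellular ATP, measured by luciferase luminescence, in human lymphoblastoid LYMP2-025 cells exposed to compound for 24 hours at 37 C. AC50 values come from standard Hill fits.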

[6] = Cell Viability - LYMP2-002 (AID 977); settings: LYMP2-002 lymphoblastoid cell viability, qHTS;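 further: compound exposure lasted 24 h at 37 °C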
Outline: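 Human lymphoblastoid cells (2500/well) in complete medium were preincubated 5 hr at 37 C, then exposed to compounds for 24 hr at 37 C. Intracellular ATP was read by CellTiter-Glo luminescence; AC50 came from Hill-equation concentration-response fits.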

[7] = Cell Viability - LYMP2-006 (AID 978); settings: LYMP2-006 lymphoblastoid cell viability, qHTS; further: nearly all actives have a fitted effect of over 60% in size
Outline: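 Cells are seeded at 2500 per well and rested 5 hr at 37 C. Compounds are added across a concentration series for 24 hr at 37 C, after which ATP is quantified by luciferase luminescence.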

[8] = Cell Viability - LYMP2-007 (AID 979); settings: LYMP2-007 lymphoblastoid cell viability;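 further: cells exposed to compound for 24 h before reading; nearly all actives have a fitted effect of over 60% in size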
Outline: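 Cells are seeded at 2500 per well and rested 5 hr. Compounds are then added over a concentration series for 24 hr at 37 C. CellTiter-Glo is added for 30 min at room temperature before luminescence reading.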

[9] = Cell Viability - LYMP2-008 (AID 980); settings: LYMP2-008 lymphoblastoid cell viability, qHTS; further: nearly all actives have a fitted effect of over 60% in size
Outline: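 Cells seeded at 2500/well and rested 5 hr at 37 C; compounds added over a concentration range and incubated 24 hr at 37 C; CellTiter-Glo added, 30 min at room temperature; luminescence read and AC50 fitted with Hill model.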

[10] = Cell Viability - LYMP2-010 (AID 981); settings: LYMP2-010 lymphoblastoid cell viability, qHTS; further: nearly all actives have a fitted effect of over 55% in size
Outline: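 Steps: seed 2500 LYMP2-010 cells per well; incubate 5 hr at 37 C; add compound; incubate 24 hr at 37 C; add CellTiter-Glo, wait 30 min at room temperature; read luminescence. Concentration-response fitted to Hill equation for AC50.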

[11] = Cell Viability - LYMP2-012 (AID 982); settings: LYMP2-012 lymphoblastoid cell viability qHTS
[12] = Cell Viability - LYMP2-014 (AID 983); settings: LYMP2-014 lymphoblastoid cells, viability qHTS; further: nearly all actives have a fitted effect of over 50% in size
Outline: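 Cells are plated at 2500/well and left 5 hr at 37 C. Compounds are added across a concentration range and incubated 24 hr at 37 C in complete medium. CellTiter-Glo is added, and luminescence is read after 30 min at room temperature.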

[13] = Cell Viability - LYMP2-016 (AID 984); settings: LYMP2-016 lymphoblastoid cell viability, qHTS; further: nearly all actives have a fitted effect of over 55% in size
Outline: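 Cells were seeded at 2500 per well and rested 5 hr before a 24 hr compound exposure at 37 C. Viability was then gauged as cellular ATP by luciferase luminescence, with AC50 values fitted to the Hill equation.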

[14] = Cell Viability - LYMP2-018 (AID 985); settings: LYMP2-018 lymphoblastoid cells, viability (qHTS); further: nearly all actives have a fitted effect of over 50% in size
Outline: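 Seed 2500 lymphoblastoid cells per well, incubate 5 hr at 37 C, add compound and incubate 24 hr at 37 C, add CellTiter-Glo, wait 30 min at room temperature, then read luminescence.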

[15] = Cell Viability - LYMP2-020 (AID 986); further: nearly all actives have a fitted effect of over 55% in size
Outline: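 Seed 2500 cells per well and incubate 5 hr at 37 C. Add compounds at a concentration series and incubate 24 hr at 37 C. Add CellTiter-Glo, wait 30 min at RT, read luminescence, and fit a Hill curve for AC50.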

[16] = Cell Viability - LYMP2-022 (AID 987); settings: LYMP2-022 lymphoblastoid cell viability; further: nearly all actives have a fitted effect of over 55% in size
Outline: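 Cells were seeded at 2500 per well, rested 5 hr at 37 C, and treated with titrated compounds for 24 hr at 37 C. Cellular ATP was then quantified by luciferase luminescence, and AC50 values were derived from Hill-modelled concentration-response curves.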

[17] = Cell Viability - LYMP2-024 (AID 988); settings: LYMP2-024 lymphoblastoid cell viability; further: nearly all actives have a fitted effect of over 60% in size
Outline: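 qHTS cytotoxicity, human lymphoblastoid line, complete medium; 24 h cpd treatment, 37 C; CellTiter-Glo ATP luminescence readout; tetraoctylammonium bromide positive control; AC50 via Hill fit.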

[18] = Cell Viability - LYMP2-026 (AID 989); settings: LYMP2-026 lymphoblastoid cell viability, qHTS; further: nearly all actives have a fitted effect of over 50% in size
Outline: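 Cells are seeded at 2500 per well and held 5 hr at 37 C. Compounds are added in concentration series for 24 hr, then CellTiter-Glo reagent is applied and luminescence read.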

[19] = Cell Viability - LYMP1-002 - Assay at 24 hr (AID 993); settings: LYMP1-002 lymphoblastoid cells viability
Outline: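 Acute toxicity is measured as concentration-dependent loss of cellular ATP in a human lymphoblastoid line (Coriell LYMP1-002) after 24 h treatment in complete medium. ATP is quantified by luciferase luminescence and AC50 derived by Hill modelling.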

Measured: Potency
Potency means the concentration at half of the fitted maximal effect.

O=C1c2c(O)ccc([N+](=O)[O-])c2C(=O)c2c([N+](=O)[O-])ccc(O)c21
active: [1] 31.6 µM | [2] 39.8 µM | [3] 39.8 µM | [4] 39.8 µM | [5] 39.8 µM | [6] 39.8 µM | [7] 31.6 µM | [8] 39.8 µM | [9] 31.6 µM | [10] 31.6 µM | [11] 39.8 µM | [12] 39.8 µM | [13] 31.6 µM | [14] 39.8 µM | [15] 39.8 µM | [16] 39.8 µM | [17] 39.8 µM | [18] 39.8 µM | [19] 39.8 µM
